Compound activity (PubChem)
VACV mCherry inh: vaccinia inhibition (mCherry reporter); 310,000 tested, 0.63% active; Vaccinia virus mCherry reporter infection, fluorescence; Potency, µM (doses to about 36.5 µM), inactives show at the highest dose activity change, negative = inhibition, actives largely listed as inhibitors; calls by dose curve; tested in A549 cells; note: potency is the fitted concentration of half-maximal effect; nearly all actives have a fitted effect of over 35% in size
FMDV antiviral: foot and mouth disease virus antiviral activity; FMDV antiviral cell-based qHTS; Potency, µM (doses to about 57.9 µM), for the others: at the highest dose activity change, negative = inhibition, hits mostly inhibitors; 410,000 tested, 1.2% active; AID 1159524; calls by dose curve; tested in HEK293T cells; note: read-out not given here; potency is the fitted concentration of half-maximal effect; nearly all actives have a fitted effect of over 45% in size
Lassa entry inh: inhibitors of Lassa virus binding or cell entry | AID 540256 | Potency, µM (highest dose often 37.9 µM), inactives show at the top dose activity change, negative = inhibition, usual class: inhibitors | Lassa virus pseudotype entry inhibition, cell reporter | 300,000 tested, 1.2% active; calls by dose curve; tested in HEK293 cells; note: potency is the fitted concentration of half-maximal effect; nearly all actives have a fitted effect of over 50% in size
Marburg entry inh: Marburg virus entry inhibition; 300,000 tested, 1.8% active; AID 540276; Potency, µM (titrated, usually from 37.8 µM), without a hit: at the top dose activity change, negative = inhibition, actives largely listed as inhibitors; Marburg virus pseudotyped entry inhibition, cell reporter; calls by dose curve; tested in HEK293 cells; note: potency is the fitted concentration of half-maximal effect
VACV Venus inh: inhibitors of vaccinia virus (Venus reporter). 330,000 tested, 0.46% active. Potency, µM (top dose mostly 36.5 µM), without a hit: at the highest dose activity change, negative = inhibition, actives largely listed as inhibitors. Vaccinia virus Venus reporter expression, fluorescence. AID 720580; calls by dose curve; tested in A549 cells; note: potency is the fitted concentration of half-maximal effect; nearly all actives have a fitted effect of over 30% in size
HCMV inh: human cytomegalovirus inhibition; activity change, negative = inhibition, % at 57.5 µM; HFF cells, HCMV-luciferase reporter, 72 h; hits give low values; 410,000 tested, 4.5% active; in the data active = activity change below about -60%; inconclusive = no clear call, values can overlap the other calls; inactive = above about -39%
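HFF cells seeded 16 h at 37C, treated with compounds, infected with luciferase-reporter HCMV at MOI 1 PFU/cell; luciferase read at 72 h post infection, normalized to buffer-only and Salinomycin controls.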
* hit, by the source's call; i = inactive; ? = inconclusive; . = no result shown; [ ] = remark or other dose. A selection: hits, their analogues and other compounds. The true share with any hit is near 6.5%. % is set by controls: 0 for no effect and ±100 for the full control effect.

SMILES	VACV mCherry inh	FMDV antiviral	Lassa entry inh	Marburg entry inh	VACV Venus inh	HCMV inh
C[C@H](CO)N1C[C@H](C)[C@@H](CN(C)S(=O)(=O)c2ccccc2)Oc2ccc(NC(=O)Nc3ccccc3)cc2C1=O	?	-14.5%	.	.	10µM*	-73.5*
CC(C)C[C@H]1CNC(=S)N1CC1CCCN1C[C@H](Cc1ccc(O)cc1)N1C[C@H](Cc2ccccc2)N(CC2CCCCC2)C1=S (some centres not stated)	?	-8.6%	.	.	-23.9%	-61.8*
Fc1ccccc1CSc1ncnc2c1ncn2C1CCCO1 (configuration not stated)	?	29.2%	?	0.891µM*	7.4%	?
Cc1nc2sc(C(c3ccccc3)N3CCOCC3)c(O)n2n1 (configuration not stated)	i	.	-0.2%	0.6%	-3.2%	-1.6
Cc1ccc2cc(C)c(NCCO)nc2c1	.	-8.0%	16.5%	?	?	-60.3*
Cc1nn2c(=O)cc(COC(=O)c3ccc(NC(=O)COc4ccc(C)c(C)c4)cc3)nc2s1	-14.4%	11.2µM*	10.5%[46.1 µM]	.	-23.2%	-28.3
Cc1cccc(CNc2ncncc2-c2ccc(C(=O)N(C)C)cc2)c1	.	-10.6%	.	.	.	.
Cc1cccc(S(=O)(=O)N[C@H]2CC[C@@]34CCCN3C(=O)CCC[C@H]4[C@H]2C)c1	.	.	.	.	.	-5.9
O=C(CNC(=S)NC(=O)C1CCCCC1)c1ccccc1	-14.8%	42.8%	12.5%	?	-10.9%	-78.8*
O=C(NCc1ccccc1)c1cnc(N2CCCCC2)c2ccccc12	-9.2%	18.6%	-12.8%[46.1 µM]	.	-10.6%	47.3
CCCCCCCCCCCCC[N+](C)(C)Cc1ccccc1	11.2µM*	28.2µM*	.	.	11.2µM*	.
Cc1ccc(C(=O)N[C@@H](C)CN2C3=NC[C@@H](Cc4ccccc4)N3C[C@H]2Cc2ccc(O)cc2)cc1Br	?	?	.	.	?	10.6
Cc1c(Cl)cccc1NC(=S)Nc1ccccn1	-8.1%	10.4%	.	?	-2.6%	29.9
CCCc1ccc(Oc2cn[nH]c2-c2ccc(O)cc2O)cc1	.	0.0%	?	-20.2%	.	-67.8*
CC(C)(C)C(=O)N1CCN(c2ccc(NC(=O)c3ccc4c(c3)OCCO4)cc2)CC1	-21.5%	31.6µM*	?	?	-14.5%	-67.5*
Cc1cc(C)n(Cc2ccc(NC(=O)c3ccc(COc4ccccc4Br)cc3)cc2)n1	.	12.6µM*	?	?	.	-90.4*
O=C(Cc1cccs1)N1CCC(c2nc3c(nnn3Cc3ccc(F)cc3)c(=O)[nH]2)CC1	.	-12.7%	-9.3%	-6.1%	.	-95.4*
CC(C)c1ccc(CNc2nc(NCC3CC3)nc3ccsc23)cc1	2.3%	?	.	.	-26.9%	-61.9*
CCCn1c(C(O)c2ccc(OC)cc2)nc2ccccc21 (configuration not stated)	-23.7%	-17.5%	1.3%	10.7%[46.1 µM]	-24.0%	-12.7
Cc1cc2c(N=O)c(NO)ccc2[nH]1	?	-2.2%	?	1.41µM*	?	.
COc1ccccc1C1CCN(Cc2ccc3ccccc3c2)CC1	-19.9%	?	6.7%	7.08µM*	-12.0%	-67.4*
COc1ccc(-n2c(=O)c3sc4ccccc4c3n(C)c2=O)cc1	-2.3%	-7.0%	18.2%[46.1 µM]	1.6%[46.1 µM]	-9.9%	-5.7
O=C(c1cc(-c2ccncc2)nc2ccccc12)N1CCN(c2ccccc2O)CC1	.	-1.3%	.	.	.	6.3
Cc1ccc(Cl)cc1-n1nnc(-c2nc(-c3ccc4c(c3)OCO4)no2)c1C	-16.4%	-11.4%	3.2%[46.1 µM]	.	-3.6%	43.5
Cc1ccc2nc(-c3ccncc3)cc(-c3ccccc3)c2c1	.	0.0%	-1.5%	13µM*	.	5.9
SMILES	VACV mCherry inh	FMDV antiviral	Lassa entry inh	Marburg entry inh	VACV Venus inh	HCMV inh
COc1ccc(/C=N/Nc2nccnc2Cl)cc1	-13.5%	.	8.2µM*	?	-7.0%	108.1
CC(C)n1c(NCCO)nc2ccccc21	4.3%	-5.9%	-20.5%	1.0%[46.1 µM]	4.2%	5.5
CCCn1c(C)cc(C(=O)CN2C(=O)c3ccccc3S2(=O)=O)c1C	i	?	.	.	-12.9%	-86.4*
Cn1cnnc1SCC(=O)Nc1ccccc1Sc1ccccc1	.	10.2%	-9.1%	-9.5%	-6.9%	-62.7*
FC(F)(F)c1nc2ccccc2n2c(-c3ccc(Cl)cc3)nnc12	.	?	?	?	?	-105.7*
CCC1CCc2c(sc(NC(=O)C3c4ccccc4Oc4ccccc43)c2C(=O)OC)C1 (configuration not stated)	-20.5%	-10.2%	-9.7%[46.1 µM]	?	-19.6%	-20.3
O=C(CCN1C(=O)/C(=C\c2cccs2)SC1=S)Nc1ccccn1	7.3%	-7.1%	-22.3%	-42.3%[46.1 µM]	21.9%	-36.8
CCN(Cc1ccccc1)C(=O)c1cnn(-c2ccc(F)cc2)c1-n1cccc1	-4.9%	-18.7%	-20.8%[46.1 µM]	.	4.0%	-14.3
O=C(Nc1ccccc1)C1CCN(S(=O)(=O)c2ccc3[nH]c4c(c3c2)CCCCC4)CC1	-24.3%	-17.4%	?	.	-22.4%	0.0
COc1ccc(O[C@@H]2[C@H](O)CO[C@@H]2C=CC#Cc2ccccc2)cc1	.	.	.	7.5%[14.2 µM]	.	.
O=C(Cc1ccccc1)OC(COCc1ccccc1)CN1CCOCC1 (configuration not stated)	.	-14.9%	5.0%	-2.6%[46.1 µM]	-10.3%	-88.2*
Cc1nc2c(O)c3c(c(O)c2nc1C)C1C=CC3CC1	-4.0%	7.08µM*	?	?	-25.1%	-16.9
COC(=O)N[C@@H](c1ccc(Br)cc1)C(C(=O)OC)C(=O)OC	.	.	9.3%[14.3 µM]	?	.	.
Cc1ccc2cc(F)c(F)c(F)c2n1	20.1%	-14.6%	.	.	8.5%	-2.5
CCc1nn(Cc2c(C)cc(C)cc2C)c(=O)c2cc3cc(C)ccc3n12	0.9%	-4.0%	-11.4%[46.1 µM]	?	8.2%	1.3
CCCCSc1ncnc2c1ncn2C1CCCCO1 (configuration not stated)	i	-8.3%	?	?	-10.3%	130.7
Cc1nn2c(=O)cc(COC(=O)c3cccc(NC(=O)COc4ccccc4C)c3)nc2s1	-4.4%	2.82µM*	26.3%[46.1 µM]	.	-6.6%	?
COc1ccc(-c2nc(CSCC(=O)NCCC(C)C)c(C)o2)cc1OC	-2.4%	-15.1%	3.3%[46.1 µM]	-0.5%[46.1 µM]	-14.4%	0.9
Cc1nc2c(nc1C)C(=O)c1ccccc1C2=O	3.55µM*	?	?	14.1µM*	3.98µM*	?
CCN(CC)C(=O)c1cccc(-c2csc(C(O)c3ccc(F)c(OC)c3)n2)c1 (configuration not stated)	-26.9%	?	.	.	?	-62.1*
CC(=O)O[C@H]1C[C@@H]2OC3C=C(C)CCC3(C)[C@@]1(C)[C@@]21CO1 (some centres not stated)	.	.	.	0.447µM*	.	-98.2*
